Laboratory results published in article PMC3218832.

How the values were obtained:
Experiment in all cases: protein binding microarray; high values mean tight binding
Settings in all cases: dsDNA, one strand shown
RELARELA (p65 homodimer) = RELARELA (p65 homodimer) (Homo sapiens, UniProt Q04206 1-307)
p50p50 homodimer = p50p50 homodimer (Homo sapiens, UniProt P19838 7-356)
p52p52 homodimer = biological target: T1, p52p52 homodimer (Homo sapiens, UniProt Q00653 4-332)
T1 sequence: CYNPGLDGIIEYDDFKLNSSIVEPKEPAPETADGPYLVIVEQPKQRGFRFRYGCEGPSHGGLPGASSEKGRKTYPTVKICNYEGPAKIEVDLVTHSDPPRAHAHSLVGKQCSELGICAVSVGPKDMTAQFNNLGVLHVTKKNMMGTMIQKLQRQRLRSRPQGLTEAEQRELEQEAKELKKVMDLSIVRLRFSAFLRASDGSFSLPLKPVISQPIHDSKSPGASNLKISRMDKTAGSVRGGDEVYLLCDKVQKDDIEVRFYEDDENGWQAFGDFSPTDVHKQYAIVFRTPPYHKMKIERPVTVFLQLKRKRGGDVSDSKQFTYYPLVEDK

[1] = biological target: RELA (p65) subunit of heterodimer;p50 subunit (Homo sapiens;Homo sapiens, UniProt Q04206;P19838 1-307;7-356)
[2] = biological target: RELA (p65) subunit of heterodimer;p52 subunit (Homo sapiens;Homo sapiens, UniProt Q04206;Q00653 1-307;4-332)
RELB subunit;p50 subunit = RELB subunit;p50 subunit (Homo sapiens;Homo sapiens, UniProt Q01201;P19838 120-401;7-356)
RELB subunit;p52 subunit = biological target: T2, RELB subunit;p52 subunit (Homo sapiens;Homo sapiens, UniProt Q01201;Q00653 120-401;4-332)
T2 sequence 1: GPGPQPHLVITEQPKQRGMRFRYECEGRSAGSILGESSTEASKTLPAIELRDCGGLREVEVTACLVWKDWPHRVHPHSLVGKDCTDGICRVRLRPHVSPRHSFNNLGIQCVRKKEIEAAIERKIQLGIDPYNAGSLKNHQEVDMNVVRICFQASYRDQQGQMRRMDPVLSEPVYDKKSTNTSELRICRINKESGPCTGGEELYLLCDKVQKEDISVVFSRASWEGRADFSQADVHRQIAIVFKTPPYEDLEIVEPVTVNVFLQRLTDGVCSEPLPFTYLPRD
T2 sequence 2: T1 sequence

[3] = biological target: C-Rel subunit;p50 subunit (Homo sapiens;Homo sapiens, UniProt Q04864;P19838 1-285;7-356)
[4] = biological target: T3, C-Rel subunit;p52 subunit (Homo sapiens;Homo sapiens, UniProt Q04864;Q00653 1-285;4-332)
T3 sequence 1: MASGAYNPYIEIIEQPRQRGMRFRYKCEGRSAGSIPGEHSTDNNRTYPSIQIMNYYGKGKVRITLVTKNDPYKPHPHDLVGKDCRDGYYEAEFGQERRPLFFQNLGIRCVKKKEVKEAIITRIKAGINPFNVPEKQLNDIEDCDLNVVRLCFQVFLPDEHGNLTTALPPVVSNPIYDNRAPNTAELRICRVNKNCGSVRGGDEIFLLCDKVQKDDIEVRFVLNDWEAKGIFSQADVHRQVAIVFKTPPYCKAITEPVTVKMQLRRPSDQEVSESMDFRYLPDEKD
T3 sequence 2: T1 sequence

Sequence of p50p50 homodimer (P19838 7-356): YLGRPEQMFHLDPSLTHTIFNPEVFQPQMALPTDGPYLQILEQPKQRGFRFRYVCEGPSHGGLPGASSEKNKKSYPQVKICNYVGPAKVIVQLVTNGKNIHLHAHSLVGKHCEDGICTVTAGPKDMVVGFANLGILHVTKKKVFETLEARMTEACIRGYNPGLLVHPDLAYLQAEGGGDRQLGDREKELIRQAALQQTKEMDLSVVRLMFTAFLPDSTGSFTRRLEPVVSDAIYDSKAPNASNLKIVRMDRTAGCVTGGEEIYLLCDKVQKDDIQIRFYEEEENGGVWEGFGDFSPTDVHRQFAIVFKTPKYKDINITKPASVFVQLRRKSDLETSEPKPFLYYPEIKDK
Sequence of RELA (p65) subunit of heterodimer;p50 subunit (Q04206 1-307, chain 1 of 2): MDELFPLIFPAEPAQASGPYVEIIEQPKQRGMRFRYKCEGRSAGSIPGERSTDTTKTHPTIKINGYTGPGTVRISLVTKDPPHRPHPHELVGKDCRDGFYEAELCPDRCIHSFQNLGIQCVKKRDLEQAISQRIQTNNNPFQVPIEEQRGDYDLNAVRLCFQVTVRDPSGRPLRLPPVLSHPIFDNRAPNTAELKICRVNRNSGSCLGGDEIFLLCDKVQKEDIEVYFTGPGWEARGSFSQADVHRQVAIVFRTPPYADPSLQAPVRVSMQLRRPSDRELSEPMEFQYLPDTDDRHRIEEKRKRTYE
Sequence of RELA (p65) subunit of heterodimer;p50 subunit (P19838 7-356, chain 2 of 2): as the sequence (P19838 7-356) above
Sequence of RELARELA (p65 homodimer) (Q04206 1-307): as the sequence (Q04206 1-307, chain 1 of 2) above

Sequence | binding signal (RELARELA (p65 homodimer)) [z-score] | binding signal (p50p50 homodimer) [z-score] | binding signal (p52p52 homodimer) [z-score] | binding signal [1] [z-score] | binding signal [2] [z-score] | binding signal (RELB subunit;p50 subunit) [z-score] | binding signal (RELB subunit;p52 subunit) [z-score] | binding signal [3] [z-score] | binding signal [4] [z-score]
AGGTGCACCCC | -0.368 | 0.235 | 0.492 | 0.0923 | 0.549 | 0.107 | 0.61 | -0.0192 | 0.815
GAAAACCCCCT | 1.83 | 1.6 | 2.75 | 2.46 | 2.59 | 3.02 | 2.62 | 1.99 | 2.86
AAAAGCCTCCT | -1.11 | -1.28 | -0.721 | -0.959 | -1.07 | -1.23 | -0.999 | -1.5 | -1.03
GGAATCGTCCC | 0.862 | 0.42 | 0.582 | 0.504 | 0.591 | 0.29 | 0.267 | 0.649 | 0.392
CAGAGTGTCCC | 0.916 | 0.0211 | 0.161 | 0.185 | 0.144 | 0.304 | 0.434 | 0.274 | 0.221
AAATGGACCCC | -0.781 | -0.458 | -0.348 | -0.532 | -0.428 | -0.448 | -0.0987 | -0.615 | -0.473
CGAGTAACCCC | -0.498 | -0.0762 | -0.149 | -0.232 | -0.211 | -0.188 | 0.213 | -0.0464 | -0.115
AGGTTTATCCT | -0.465 | -0.953 | -0.558 | -1.01 | -0.905 | -0.943 | -0.798 | -1.17 | -0.61
GGAGGGTCCCT | -0.115 | 0.371 | 0.534 | 0.933 | 0.819 | 0.287 | 0.448 | 0.496 | 0.547
GAAGAGTTCCC | 0.742 | 0.281 | -0.0634 | 0.27 | 0.0483 | 0.132 | -0.0744 | 0.46 | 0.057
AGAAACTTCCC | 2.01 | 0.652 | 0.45 | 0.846 | 0.818 | 0.409 | 0.541 | 0.576 | 0.741
GAGGGCATCCC | 0.359 | -0.785 | -0.256 | -0.318 | -0.398 | -0.647 | -0.505 | -0.179 | -0.277
AAGTACCTCCT | 0.111 | 0.67 | 0.0441 | 0.737 | -0.123 | 0.852 | 0.227 | 0.224 | -0.202
CAATAATCCCT | -0.146 | 0.635 | 0.735 | 0.226 | 0.493 | 0.496 | 0.698 | 0.212 | 0.284
GGATAGGTCCC | -0.076 | -0.336 | 0.0228 | -0.276 | -0.141 | -0.137 | -0.101 | -0.467 | -0.334
